# PubChem BioAssay (Tox21)
# Several values for one entry are separate records, joined by “and”; a condition that tells them apart may be missing. Equal entries are not always repeated. Results filed as inconclusive are left out. Where a call stands in place of a potency, no number is given. Activity calls are given as the source filed them. Unless noted, calls come from the whole dose curve; as a rule, active = well fitted curve in the direction sought with a large enough effect in the repeat runs; inconclusive = weak or mixed curves; inactive = no such curve, though single readings can be large; an effect the other way counts as inactive or inconclusive.
# Tests used:
# [1] = qHTS assay for small molecule agonists of the p53 signaling pathway (AID 651631; calls by dose curve; note: nearly all actives have a fitted effect of over 15% in size)
# In short: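 Agonist mode screen using a stably integrated beta-lactamase gene under p53 response elements in HCT-116 cells. Compound exposure lasts 16 h at 37 °C; fluorescence intensity is measured following 2 h FRET substrate loading.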
# [2] = qHTS assay for small molecules that induce genotoxicity in human embryonic kidney cells expressing luciferase-tagged ATAD5 (AID 651632); note: nearly all actives have a fitted effect of over 15% in size
# In short: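 Luminescent reporter readout, HEK293T ATAD5-luc line: 16 hr drug exposure (37C, 5% CO2) followed by Amplite, 30 min RT.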
# [3] = qHTS assay for small molecule agonists of the p53 signaling pathway - cell viability (AID 651633; calls by dose curve;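 note: p53RE-bla HCT reporter cells with a stable beta-lactamase p53 reporter; series mostly up to about 83 µM; nearly all actives have a fitted effect of over 30% in size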)
# In short: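 Viability counter-read: CellTiter-Glo luminescence (30 min, room temperature) in the same p53RE-bla plates. These plates had been exposed to compounds for 16 h at 37 C.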
# [4] = qHTS assay for small molecules that induce genotoxicity in human embryonic kidney cells expressing luciferase-tagged ATAD5 - cell viability (AID 651634; calls by dose curve; note: nearly all actives have a fitted effect of over 25% in size; note: potency is the fitted concentration of half-maximal effect)
# In short: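 Viability read: CellTiter-Fluor fluorescence, 30 min at 37C. Cells: HEK293T, luciferase-tagged ATAD5. Exposure: 15.5 hr, 37C, 5% CO2, compound or DMSO vehicle.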
# [5] = qHTS assay for small molecule disruptors of the mitochondrial membrane potential - cell viability (AID 720634; calls by dose curve;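 note: human HepG2 liver cancer cells; series mostly up to about 83 µM; nearly all actives have a fitted effect of over 20% in size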)
# In short: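 HepG2, 1 hr compound, 37 C. ATP luminescence via CellTiter-Glo, 30 min RT, same well as m-MPI.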
# [6] = qHTS assay for small molecule disruptors of the mitochondrial membrane potential (AID 720635); note: potency is the fitted concentration of half-maximal effect
# In short: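 Mitochondrial membrane potential tracked with Mito-MPS dye, red aggregates (ex 540/em 590 nm) against green monomers (ex 490/em 535 nm). Compound treatment 1 hr at 37C, dye 30 min in HepG2.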
# [7] = qHTS assay to test for compound auto fluorescence at 590 nm (red) in HepG2 cells (AID 720674)
# In short: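 We screened compounds on adherent HepG2 cells, incubating them for an hour at 37 C in 5% CO2 before reading emission at 590 nm under 540 nm excitation; values reflect equivalence to Rose Bengal sodium fluorescence.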
# [8] = qHTS assay to test for compound auto fluorescence at 460 nm (blue) in HEK293 cells (AID 720678)
# In short: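 Measured: blue fluorescence (Ex 405/Em 460 nm) of compound-treated HEK293 cells, incubated overnight at 37C with 5% CO2 and scaled to triamterene equivalents.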
# [9] = qHTS assay to test for compound auto fluorescence at 590 nm (red) in HEK293 cells (AID 720679)
# In short: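 Using HEK293 cells at 2,000 per well, the screen added 23 nL of each compound after cell attachment and incubated overnight (37C, 5% CO2). The plate reader then captured red-label fluorescence, Ex/Em 540/590nm.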
# [10] = qHTS assay to test for compound auto fluorescence at 535 nm (green) in HEK293 cells (AID 720680)
# [11] = qHTS assay to test for compound auto fluorescence at 460 nm (blue) in HEK293 cell free culture (AID 720681)
# In short: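 Blue fluorescence (Ex 405/Em 460 nm, triamterene-equivalent) was read immediately after pin transfer of compound or DMSO into medium (DMEM, 10% FBS) without cells.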
# [12] = qHTS assay to test for compound auto fluorescence at 535 nm (green) in HEK293 cell free culture (AID 720682)
# In short: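 No cells present: wells hold DMEM supplemented with 10% FBS, into which compound or vehicle is pinned. Green emission is then recorded (485 nm excitation, 535 nm emission) and scaled to fluorescein.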
# [13] = qHTS assay to test for compound auto fluorescence at 590 nm (red) in HepG2 cell free culture (AID 720684)
# In short: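 Plate contents were MEM with 10% FBS plus test compound or DMSO, no cells. Fluorescence was recorded with 540 nm excitation and 590 nm emission.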
# [14] = qHTS assay to test for compound auto fluorescence at 460 nm (blue) in HepG2 cell free culture (AID 720685)
# In short: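 Compound (23 nL) or DMSO pinned into cell-free MEM with 10% FBS; blue fluorescence read at 405/460 nm excitation/emission, expressed as auto-fluorescence equivalency to triamterene.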
# [15] = qHTS assay to test for compound auto fluorescence at 535 nm (green) in HepG2 cell free culture (AID 720686)
# [16] = target: Glucocorticoid receptor (Homo sapiens) (UniProt P04150); experiment: qHTS assay to identify small molecule agonists of the glucocorticoid receptor (GR) signaling pathway (AID 720691; active = well fitted activation curve with a large enough effect in the signal ratio in the repeat runs, not every such curve was filed as active; the % refers to the signal ratio)
# Chain of Glucocorticoid receptor (Homo sapiens) (P04150 whole entry, looked up): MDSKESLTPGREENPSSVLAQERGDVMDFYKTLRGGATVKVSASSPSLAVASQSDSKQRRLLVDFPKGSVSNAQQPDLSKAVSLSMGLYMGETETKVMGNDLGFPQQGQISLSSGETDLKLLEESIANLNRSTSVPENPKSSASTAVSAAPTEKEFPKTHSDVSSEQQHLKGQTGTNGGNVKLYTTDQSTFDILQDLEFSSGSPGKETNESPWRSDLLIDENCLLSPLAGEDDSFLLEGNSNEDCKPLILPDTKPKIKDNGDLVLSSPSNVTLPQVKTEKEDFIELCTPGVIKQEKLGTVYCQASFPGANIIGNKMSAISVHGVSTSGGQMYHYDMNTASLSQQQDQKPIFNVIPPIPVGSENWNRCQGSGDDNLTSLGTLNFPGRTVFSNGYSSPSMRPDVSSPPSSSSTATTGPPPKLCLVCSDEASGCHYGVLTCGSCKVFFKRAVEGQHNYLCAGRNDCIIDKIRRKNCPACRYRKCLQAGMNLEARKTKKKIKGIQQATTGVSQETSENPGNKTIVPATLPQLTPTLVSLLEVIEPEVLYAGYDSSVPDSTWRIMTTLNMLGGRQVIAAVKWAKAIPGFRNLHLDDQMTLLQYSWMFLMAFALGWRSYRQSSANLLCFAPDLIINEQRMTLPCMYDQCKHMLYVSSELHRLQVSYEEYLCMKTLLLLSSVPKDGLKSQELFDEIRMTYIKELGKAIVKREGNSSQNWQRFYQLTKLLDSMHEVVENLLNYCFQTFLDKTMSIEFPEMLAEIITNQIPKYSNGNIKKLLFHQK
# In short: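 qHTS in GR-bla HeLa cells: 4 h settling at 37 C/5% CO2, 18 h compound incubation at 37 C, 2 h LiveBLAzer B/G FRET substrate at room temperature, fluorescence intensity measured.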
# [17] = target: Glucocorticoid receptor (Homo sapiens) (UniProt P04150); experiment: qHTS assay to identify small molecule antagonists of the glucocorticoid receptor (GR) signaling pathway (AID 720692; active = well fitted inhibition curve with a large enough effect in the signal ratio in the repeat runs, not every such curve was filed as active; the % refers to the signal ratio; note: potency is the fitted concentration of half-maximal effect)
# In short: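 Inhibition of glucocorticoid signalling is measured in HeLa cells with a GRE-controlled beta-lactamase reporter; cells are co-treated with compound and 5 nM dexamethasone (final) for 18 h before FRET substrate readout.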
# [18] = qHTS assay to test for compound auto fluorescence at 590 nm (red) in HEK293 cell free culture (AID 720683)
# In short: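 Red-channel autofluorescence of compounds in culture medium (DMEM, 10% FBS), no cells, measured at 540/590 nm. Rose Bengal sodium is the reference fluorophore for equivalence.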
# [19] = qHTS assay to test for compound auto fluorescence at 460 nm (blue) in HepG2 cells (AID 720687)
# In short: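 Blue-channel autofluorescence (Ex/Em 405/460 nm, triamterene-equivalent) was measured after 1 hr compound exposure at 37 C, 5% CO2. Cells were HepG2, plated overnight at 37 C in MEM plus 10% FBS.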
# [20] = qHTS assay to test for compound auto fluorescence at 535 nm (green) in HepG2 cells (AID 720675)
SMILES,outcome [1],outcome [2],outcome [3],Potency [4],Potency [5],Potency [6],outcome [7],outcome [8],outcome [9],outcome [10],outcome [11],outcome [12],outcome [13],outcome [14],outcome [15],outcome [16],Potency [17],outcome [18],outcome [19],outcome [20]
CC1(C)CC(N)CC(C)(CN)C1 (stereo not drawn),inactive,inactive,inactive,inactive,inactive,inactive,inactive,inactive,inactive,inactive,inactive,inactive,inactive,inactive,inactive,inactive,inactive,–,–,–
O=C(O)c1ccc(S(=O)(=O)N(Cl)Cl)cc1,inactive,inactive,inactive,inactive,inactive,inactive,inactive,inactive,inactive,inactive,inactive,inactive,inactive,inactive,inactive,inactive,inactive,inactive,inactive,–
CCCCCC(=O)O,inactive,inactive,inactive,inactive,inactive,inactive,inactive,inactive,inactive,inactive,–,inactive,inactive,–,inactive,–,–,inactive,inactive,–
Cc1ccc([N+](=O)[O-])cc1S(=O)(=O)O,inactive,inactive,inactive,inactive,inactive,inactive,inactive,inactive,inactive,inactive,inactive,inactive,inactive,inactive,–,inactive,inactive,inactive,inactive,–
CC(C)c1cccc(C(C)C)c1,–,inactive,–,inactive,inactive,–,inactive,inactive,inactive,inactive,inactive,inactive,inactive,inactive,inactive,inactive,inactive,inactive,inactive,inactive
O=[N+]([O-])c1ccc2nc[nH]c2c1,–,inactive,–,inactive,inactive,27.3 µM (active),inactive,inactive,inactive,inactive,inactive,inactive,inactive,inactive,–,–,–,inactive,–,–
CC(C)CC(C)O (stereo not drawn),–,inactive,–,inactive,inactive,inactive,inactive,inactive,inactive,inactive,inactive,inactive,inactive,–,inactive,–,–,inactive,inactive,inactive
C[C@]12CCC(=O)C=C1CC[C@@H]1[C@@H]2[C@@H](O)C[C@@]2(C)[C@H]1CC[C@]2(O)C(=O)CO,–,inactive,–,inactive,–,–,inactive,inactive,inactive,inactive,inactive,inactive,inactive,–,inactive,–,–,inactive,inactive,inactive
O=S(=O)(O)c1ccc(N=Nc2c(O)ccc3cc(S(=O)(=O)O)ccc23)cc1,–,inactive,inactive,30.8 µM (active) and 30.6 µM (active),inactive,–,inactive,inactive,inactive,inactive,–,inactive,inactive,–,–,inactive,inactive,–,inactive,–
COC(=O)CCCC(=O)OC,inactive,inactive,inactive,inactive,–,–,inactive,inactive,inactive,inactive,–,inactive,inactive,inactive,inactive,inactive,inactive,–,–,–
CC(=O)OCc1ccco1,–,inactive,–,inactive,inactive,inactive,inactive,inactive,inactive,inactive,–,–,inactive,–,inactive,–,–,inactive,inactive,inactive
C=C(C)CNCC,inactive,inactive,inactive,inactive,–,–,inactive,inactive,inactive,inactive,–,–,inactive,inactive,–,inactive,inactive,–,inactive,inactive
CN(C)c1ccc(O)c2c1C[C@H]1C[C@H]3[C@H](N(C)C)C(=O)C(C(N)=O)=C(O)[C@@]3(O)C(=O)C1=C2O,–,inactive,inactive,inactive,inactive,inactive,inactive,inactive,inactive,inactive,inactive,inactive,inactive,inactive,inactive,inactive,inactive,–,inactive,–
O=c1[nH]cnc2[nH]ncc12,–,inactive,inactive,inactive,inactive,inactive,inactive,inactive,inactive,inactive,–,inactive,inactive,–,–,inactive,inactive,inactive,–,inactive
OC1C(O)C(O)C(O)C(O)C1O (stereo not drawn),–,inactive,inactive,inactive,inactive,–,inactive,inactive,inactive,inactive,inactive,inactive,inactive,inactive,–,–,–,–,inactive,inactive
N[C@H](Cc1c[nH]c2ccccc12)C(=O)O,–,–,inactive,inactive,inactive,inactive,inactive,inactive,inactive,inactive,–,inactive,inactive,inactive,–,inactive,–,–,inactive,inactive
C=C(C)[C@H]1CC=C(C)C(=O)C1,–,inactive,inactive,inactive,inactive,–,inactive,inactive,inactive,inactive,inactive,–,inactive,inactive,–,inactive,inactive,inactive,inactive,inactive

SMILES,outcome [1],outcome [2],outcome [3],Potency [4],Potency [5],Potency [6],outcome [7],outcome [8],outcome [9],outcome [10],outcome [11],outcome [12],outcome [13],outcome [14],outcome [15],outcome [16],Potency [17],outcome [18],outcome [19],outcome [20]
CCCCOC(=O)c1ccc(N)cc1,inactive,–,inactive,inactive,inactive,inactive,inactive,inactive,inactive,inactive,–,–,inactive,–,–,inactive,inactive,inactive,–,–
N#Cc1ccccc1,inactive,–,inactive,inactive,inactive,inactive,inactive,inactive,inactive,inactive,inactive,inactive,inactive,–,–,inactive,inactive,inactive,–,inactive
CCCCCCCCCCCCCCCCO,–,inactive,inactive,inactive,inactive,inactive,inactive,inactive,inactive,inactive,–,inactive,inactive,–,–,inactive,inactive,inactive,inactive,–
O=C(O)Cn1c(=O)n(Cc2ccc(Br)cc2F)c(=O)c2ccc(Cl)cc21,inactive,inactive,inactive,–,inactive,–,inactive,inactive,inactive,inactive,inactive,–,inactive,–,–,inactive,–,–,–,inactive
C[C@]12CC[C@@H]3c4ccc(O)cc4CC[C@H]3[C@@H]1C[C@@H](O)[C@@H]2O,inactive,–,inactive,–,inactive,inactive,inactive,inactive,inactive,inactive,inactive,–,inactive,inactive,inactive,inactive,12 µM (active) and 38.9 µM (active),inactive,inactive,inactive
OCc1ccccc1,–,inactive,inactive,inactive,inactive,inactive,inactive,inactive,inactive,inactive,inactive,inactive,inactive,inactive,inactive,inactive,inactive,inactive,inactive,–
O=C(O)c1ccc(C(=O)O)c(C(=O)O)c1,–,inactive,inactive,inactive,inactive,inactive,inactive,inactive,inactive,inactive,–,–,inactive,inactive,–,inactive,inactive,–,–,inactive
CC(=O)OCc1ccccc1,–,inactive,inactive,inactive,inactive,inactive,inactive,inactive,inactive,inactive,inactive,–,inactive,inactive,inactive,inactive,inactive,–,inactive,inactive
COc1ccc(CCC(C)=O)cc1,–,inactive,inactive,inactive,inactive,–,inactive,inactive,inactive,inactive,inactive,–,inactive,inactive,inactive,–,–,inactive,inactive,inactive
CCO[Si](CCC#N)(OCC)OCC,–,inactive,inactive,inactive,inactive,inactive,inactive,inactive,inactive,inactive,inactive,–,inactive,inactive,inactive,inactive,inactive,inactive,–,inactive
CC(C)(Oc1ccc(CCNC(=O)c2ccc(Cl)cc2)cc1)C(=O)O,–,inactive,inactive,inactive,inactive,inactive,inactive,inactive,inactive,inactive,inactive,inactive,inactive,inactive,inactive,inactive,inactive,–,inactive,inactive
CCCCCCC=O,inactive,inactive,inactive,inactive,inactive,–,inactive,inactive,inactive,inactive,–,–,inactive,inactive,inactive,inactive,inactive,–,inactive,–
CC(=O)OCCOC(C)=O,inactive,inactive,inactive,inactive,–,–,inactive,inactive,inactive,inactive,–,inactive,inactive,inactive,–,inactive,inactive,inactive,–,inactive
Nc1ccc(Cl)c(N)c1,–,inactive,inactive,inactive,inactive,68.8 µM (active),inactive,inactive,inactive,inactive,inactive,inactive,inactive,–,inactive,–,–,inactive,inactive,inactive
CC1(C)OC[C@@H]2O[C@@]3(C(=O)O)OC(C)(C)O[C@H]3[C@@H]2O1,–,inactive,inactive,inactive,inactive,inactive,inactive,inactive,inactive,inactive,–,–,inactive,inactive,inactive,–,–,–,inactive,inactive
NCCNCCN,inactive,inactive,inactive,inactive,–,–,inactive,inactive,inactive,inactive,inactive,inactive,inactive,–,inactive,–,–,–,inactive,inactive
